# Laboratory results taken from PubChem BioAssay.
# Inconclusive results are not listed. Activity calls are given as the source filed them.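 Rule for the calls, unless noted: active = response below a set limit, under 55% cells CD8-positive and vesicle-bound, and CD8 cells' 90th-percentile brightness under 279; inactive = the rest.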
# Experiments:
# [1] = rapamycin-like changes in RPL19A-GFP expression – cell-based, S. cerevisiae, multiplex flow cytometry, primary screen (AID 1862; in the data active = percent of DMSO control GFP below about 86%;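 note: lower values mimic rapamycin by blocking the RPL19A rise seen in DMSO cells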); settings: S. cerevisiae RPL19A-GFP strain, flow cytometry fluorescence, 3 h; at 10 µM; stronger effect = lower value
# [2] = TOR pathway GLN3 branch reporter MEP2-GFP changes – S. cerevisiae, multiplex flow cytometry, primary screen (AID 1867;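 active = GFP response, as percent of the DMSO control, above the screen-wide mean plus 3 SD, about 139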;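 note: median GFP channel fluorescence of barcode-gated MEP2-GFP cells measured by flow cytometry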); settings: S. cerevisiae MEP2-GFP strain, 3 h, at 10 µM, stronger effect = higher value, 100% means same as DMSO wells
# [3] = TOR pathway RTG branch CIT2 reporter changes – S. cerevisiae, GFP fusion, multiplex flow cytometry, primary screen (AID 1870;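 active = percent response above a set limit, the screen-wide mean plus 3 SD, cut at about 130% in these data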;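 note: barcoded CIT2-GFP strain pooled with four other GFP strains with rapamycin as positive control; median GFP fluorescence per well over plate mean of DMSO wells so 100% = DMSO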); settings: S. cerevisiae CIT2-GFP expression, 3 h, at 10 µM, stronger effect = higher value
# [4] = TOR pathway LAP4-GFP level changes – S. cerevisiae, multiplex flow cytometry, primary screen (AID 1873;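 active = GFP signal, as percent of the solvent control, above the screen mean plus 3 SD, about 149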); settings: S. cerevisiae LAP4-GFP expression, 3 h, at 10 µM, stronger effect = higher value
# [5] = yeast AGP1-GFP level changes, GLN3 branch – cell-based, multiplex flow cytometry, S. cerevisiae, primary screen (AID 1887;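 active = GFP signal above the screen-wide mean plus 3 SD, that is over about 124.5% of the solvent control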;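 note: AGP1-GFP fusion strain of S. cerevisiae within a five-strain barcoded multiplex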); settings: 3 h, at 10 µM, stronger effect = higher value
# [6] = reduced mouse 2C T cell binding to pMHC/ICAM-1 vesicles – MLPCN validation set, flow cytometry, LFA-1/ICAM-1 modulator project, pilot screen (AID 2523); settings: 2C mouse CD8+ T cells, at 7 µM, stronger effect = lower value; double positive events: measured here: CD8+/vesicle+ event percentage;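 for vesicle binding response: mean PE anti-B7-1 fluorescence of CD8+ cells relative to row control; 100% = QL9-loaded vesicles with DMSO vehicle in the same plate row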
# [7] = target: Integrin beta-1 (Homo sapiens) + Integrin alpha-4 (Homo sapiens) (UniProt P13612+P05556); assay: alpha4beta1 integrin LIBS antibody binding reduction – U937 cells, HUTS-21 mAb, flow cytometry, validation set, VLA-4 allosteric modulator project, pilot screen (AID 2674;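 active = inhibition above 50%, about 3 SD of the validation set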;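 note: antibody binding induced by the VLA-4 ligand LDV present at three times its Kd; 0% = LDV ligand with antibody and no compound and 100% = antibody without LDV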); settings: HUTS-21 LIBS mAb binding, at 6.7 µM, stronger effect = higher value, binding induced by LDV ligand
# Sequence of Integrin beta-1 (Homo sapiens) + Integrin alpha-4 (Homo sapiens) (P05556 whole entry, looked up): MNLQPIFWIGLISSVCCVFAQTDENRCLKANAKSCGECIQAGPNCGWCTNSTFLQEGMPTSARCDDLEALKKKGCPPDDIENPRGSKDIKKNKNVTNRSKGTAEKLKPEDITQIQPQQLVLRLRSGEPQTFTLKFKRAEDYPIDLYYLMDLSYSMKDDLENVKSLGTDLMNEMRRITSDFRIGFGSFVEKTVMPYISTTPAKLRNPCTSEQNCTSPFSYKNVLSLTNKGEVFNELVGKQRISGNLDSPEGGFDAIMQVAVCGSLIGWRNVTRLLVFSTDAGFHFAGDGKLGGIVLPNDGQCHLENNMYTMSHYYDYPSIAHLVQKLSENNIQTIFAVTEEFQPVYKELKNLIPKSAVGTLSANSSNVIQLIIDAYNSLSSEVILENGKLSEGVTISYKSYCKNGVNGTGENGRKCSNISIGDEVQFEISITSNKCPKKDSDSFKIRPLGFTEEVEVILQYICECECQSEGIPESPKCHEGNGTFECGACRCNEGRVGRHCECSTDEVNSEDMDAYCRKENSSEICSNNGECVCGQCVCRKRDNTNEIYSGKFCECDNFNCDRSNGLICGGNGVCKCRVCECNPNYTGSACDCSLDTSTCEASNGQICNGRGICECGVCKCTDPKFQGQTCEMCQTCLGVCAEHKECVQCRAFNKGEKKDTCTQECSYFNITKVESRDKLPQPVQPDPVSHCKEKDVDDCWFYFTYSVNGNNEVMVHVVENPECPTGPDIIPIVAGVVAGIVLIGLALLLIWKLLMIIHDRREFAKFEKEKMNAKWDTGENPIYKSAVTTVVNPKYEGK
# Sequence of Integrin beta-1 (Homo sapiens) + Integrin alpha-4 (Homo sapiens) (P13612 whole entry, looked up): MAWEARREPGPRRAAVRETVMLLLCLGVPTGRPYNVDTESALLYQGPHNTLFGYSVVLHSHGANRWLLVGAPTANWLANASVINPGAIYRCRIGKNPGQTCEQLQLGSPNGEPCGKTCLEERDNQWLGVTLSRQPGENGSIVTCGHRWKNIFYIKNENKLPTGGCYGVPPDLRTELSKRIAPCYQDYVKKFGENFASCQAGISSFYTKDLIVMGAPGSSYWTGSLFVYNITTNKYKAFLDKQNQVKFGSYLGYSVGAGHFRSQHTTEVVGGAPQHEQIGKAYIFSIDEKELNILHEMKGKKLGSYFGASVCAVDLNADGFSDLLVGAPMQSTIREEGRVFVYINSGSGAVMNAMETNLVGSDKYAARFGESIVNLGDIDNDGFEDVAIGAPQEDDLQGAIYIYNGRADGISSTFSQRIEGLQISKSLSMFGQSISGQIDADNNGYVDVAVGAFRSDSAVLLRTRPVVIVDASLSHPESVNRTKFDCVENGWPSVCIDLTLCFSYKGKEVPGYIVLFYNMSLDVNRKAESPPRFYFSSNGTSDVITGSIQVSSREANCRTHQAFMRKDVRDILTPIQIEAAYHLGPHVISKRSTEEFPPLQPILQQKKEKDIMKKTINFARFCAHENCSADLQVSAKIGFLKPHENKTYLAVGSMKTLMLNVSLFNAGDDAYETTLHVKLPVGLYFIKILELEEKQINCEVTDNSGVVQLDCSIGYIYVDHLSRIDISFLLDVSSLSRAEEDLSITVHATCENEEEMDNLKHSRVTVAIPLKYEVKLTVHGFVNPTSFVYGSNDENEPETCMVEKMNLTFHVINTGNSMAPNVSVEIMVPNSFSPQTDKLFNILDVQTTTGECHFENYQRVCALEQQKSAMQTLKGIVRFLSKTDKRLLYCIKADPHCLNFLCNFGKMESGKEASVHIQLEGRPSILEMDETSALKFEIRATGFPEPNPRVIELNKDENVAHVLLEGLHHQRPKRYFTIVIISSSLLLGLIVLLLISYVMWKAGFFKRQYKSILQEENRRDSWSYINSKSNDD
# [8] = calorie-restriction mimetic ROS inhibitors, yeast – validation compound set, pilot screen (AID 2706;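 active = superoxide response below 65% of plate, a cut near 3 SD across the whole screen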;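 note: yeast exposed to compound for one week at 30 degrees C before staining; 100% = mean of all compound wells on the same plate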); settings: S. cerevisiae aging, superoxide DHE fluorescence; at 10 µM; stronger effect = lower value
# [9] = target: Beta-adrenergic receptor kinase 1 (Homo sapiens) (UniProt P25098); assay: GRK2 binders displacing RNA aptamer, biochemical, validation, human GRK2, bead flow cytometry (AID 488806;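 active = aptamer binding inhibition above 30%, about 3 SD of noise from non-fluorescent compounds; inactive = inhibition at or below 30%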); settings: bead-bound GRK2, FAM-aptamer displacement, at 10 µM, stronger effect = higher value
# Sequence of Beta-adrenergic receptor kinase 1 (Homo sapiens) (P25098 whole entry, looked up): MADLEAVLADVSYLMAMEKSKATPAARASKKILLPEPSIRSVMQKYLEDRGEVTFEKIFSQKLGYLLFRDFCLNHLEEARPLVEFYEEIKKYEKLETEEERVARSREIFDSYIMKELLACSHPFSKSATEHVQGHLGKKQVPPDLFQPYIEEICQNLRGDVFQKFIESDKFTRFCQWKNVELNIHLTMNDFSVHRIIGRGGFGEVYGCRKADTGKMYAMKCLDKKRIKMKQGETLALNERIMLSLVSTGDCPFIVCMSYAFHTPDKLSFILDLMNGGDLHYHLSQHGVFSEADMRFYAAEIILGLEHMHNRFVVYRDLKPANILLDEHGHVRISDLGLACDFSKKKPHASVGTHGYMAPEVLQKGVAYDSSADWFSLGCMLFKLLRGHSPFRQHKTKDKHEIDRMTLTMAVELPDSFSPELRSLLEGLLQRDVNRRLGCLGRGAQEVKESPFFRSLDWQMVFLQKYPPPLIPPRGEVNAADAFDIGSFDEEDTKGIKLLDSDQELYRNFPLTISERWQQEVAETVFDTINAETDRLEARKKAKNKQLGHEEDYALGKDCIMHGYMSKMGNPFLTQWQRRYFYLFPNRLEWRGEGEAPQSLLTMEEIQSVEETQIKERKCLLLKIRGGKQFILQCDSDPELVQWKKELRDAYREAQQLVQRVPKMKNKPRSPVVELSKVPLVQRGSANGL
# [10] = target: Beta-2 adrenergic receptor (Homo sapiens) (UniProt P07550); assay: agonist-induced loss of surface beta2AR – cell-based, FAP fluorogen, flow cytometry, validation set, pilot screen (AID 504459;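 active = percent response above 42, roughly 3 SD of non-fluorescent test compounds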;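 note: agonist-driven loss of surface beta2AR via internalization measured by FAP dye flow cytometry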); settings: Am2.2-beta2AR cells, at 10 µM, stronger effect = higher value
# Sequence of Beta-2 adrenergic receptor (Homo sapiens) (P07550 whole entry, looked up): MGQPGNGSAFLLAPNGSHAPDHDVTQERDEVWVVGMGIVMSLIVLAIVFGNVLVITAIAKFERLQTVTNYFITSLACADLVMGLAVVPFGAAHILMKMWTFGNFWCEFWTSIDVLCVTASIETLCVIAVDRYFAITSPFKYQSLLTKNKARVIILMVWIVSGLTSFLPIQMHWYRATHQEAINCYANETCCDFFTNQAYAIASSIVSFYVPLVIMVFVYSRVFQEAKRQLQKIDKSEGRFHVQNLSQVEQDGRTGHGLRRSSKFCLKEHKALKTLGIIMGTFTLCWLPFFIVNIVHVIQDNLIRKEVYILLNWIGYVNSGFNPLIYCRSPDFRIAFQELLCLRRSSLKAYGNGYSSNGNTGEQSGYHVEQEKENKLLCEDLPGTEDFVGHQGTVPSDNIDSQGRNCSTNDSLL
# [11] = target: AP-2 complex subunit beta (Homo sapiens) (UniProt P63010); assay: beta-arrestin/AP2 interaction blockers – biochemical, validation set, GST-AP2 beads, flow cytometry, pilot screen (AID 504541;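 active = inhibition above 54%, about 3 SD of non-fluorescent compounds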;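 note: AP2 carries R879A mutation and is captured from E. coli lysate; bead-bound FITC arrestin peptide fluorescence measuring arrestin peptide binding to AP2; 0% = DMSO wells and 100% = excess unlabeled arrestin peptide control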); settings: FITC arrestin peptide, at 10 µM, stronger effect = higher value, AP2 beta2 appendage fragment, R879A mutant
# Sequence of AP-2 complex subunit beta (Homo sapiens) (P63010 whole entry, looked up, the tested form may be a part, one chain of several): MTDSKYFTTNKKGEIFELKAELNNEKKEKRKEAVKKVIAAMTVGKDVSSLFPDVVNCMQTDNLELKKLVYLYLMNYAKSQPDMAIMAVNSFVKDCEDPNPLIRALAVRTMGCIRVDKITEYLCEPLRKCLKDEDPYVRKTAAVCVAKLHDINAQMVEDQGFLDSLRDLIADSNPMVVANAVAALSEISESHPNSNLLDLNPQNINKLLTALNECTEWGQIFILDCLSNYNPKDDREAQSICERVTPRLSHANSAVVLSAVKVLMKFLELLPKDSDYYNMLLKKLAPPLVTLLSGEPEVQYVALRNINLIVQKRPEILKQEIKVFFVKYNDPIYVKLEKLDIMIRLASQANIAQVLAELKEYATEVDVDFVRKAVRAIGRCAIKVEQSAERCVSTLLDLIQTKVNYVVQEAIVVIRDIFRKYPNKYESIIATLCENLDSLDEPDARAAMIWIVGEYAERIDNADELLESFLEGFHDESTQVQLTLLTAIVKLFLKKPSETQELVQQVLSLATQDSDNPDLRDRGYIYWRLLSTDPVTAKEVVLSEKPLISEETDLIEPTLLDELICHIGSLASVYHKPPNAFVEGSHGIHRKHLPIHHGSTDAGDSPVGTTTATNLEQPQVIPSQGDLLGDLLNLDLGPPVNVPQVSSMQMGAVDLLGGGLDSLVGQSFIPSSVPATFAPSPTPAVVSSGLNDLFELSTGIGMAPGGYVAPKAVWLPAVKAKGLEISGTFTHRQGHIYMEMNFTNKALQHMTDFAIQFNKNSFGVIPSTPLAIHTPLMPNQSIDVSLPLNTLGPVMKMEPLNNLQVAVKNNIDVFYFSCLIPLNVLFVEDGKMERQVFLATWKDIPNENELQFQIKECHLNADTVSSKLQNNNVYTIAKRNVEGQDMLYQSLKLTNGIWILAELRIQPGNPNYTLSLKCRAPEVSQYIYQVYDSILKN
# [12] = cytosolic pH regulators acting via V-ATPase – S. cerevisiae, pHLuorin, HTS validation (AID 504600; in the data active = response above about 15%;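 note: plate controls were DMSO for no effect and reference compound for full effect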); settings: V-ATPase proton transport, at 10 µM, stronger effect = higher value
# [13] = system: anti-desmoglein-3 scFv antibody binding to human DSG3; assay: blockers of pathogenic pemphigus antibody–desmoglein-3 binding – biochemical, validation compound set, bead-based, flow cytometry, pilot screen (AID 588368;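 active = binding below the plate cutoff, the plate median minus 3 SD, with a reading above zero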;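 note: signal is the median channel fluorescence of bead-bound GFP antibody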); settings: Protein G beads, DSG3-Fc, scFv-GFP binding, at 10 µM, stronger effect = lower value
# [14] = Nile Red efflux blockade in pump-expressing yeast – validation compound set, multiplex, phenotypic, pilot screen (AID 588506;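 active = efflux inhibition above 0.42, the validation set average plus 4 SD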;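 note: Nile Red retained in cells so higher fluorescence means more efflux inhibition; 0 = negative control wells and 1 = enniatin B 25 µM full block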); settings: S. cerevisiae pump-expressing triplex, Nile Red efflux flow cytometry; at 10 µM; stronger effect = higher value; the pumps come from Candida albicans
# [15] = target: ATP-binding cassette sub-family B member 6 (Homo sapiens) (UniProt Q9NP58); assay: blockers of ABCB6-driven porphyrin uptake – K562-ABCB6 cells, flow cytometry, validation set, pilot screen (AID 588550;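 active = inhibition above the screen-wide mean plus 3 SD, about 51%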;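 note: 0% = DMSO wells and 100% = benzethonium chloride 70 µM positive control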); settings: K562-ABCB6 porphyrin accumulation, 1 h, at 10 µM, stronger effect = higher value
# Sequence of ATP-binding cassette sub-family B member 6 (Homo sapiens) (Q9NP58 whole entry, looked up): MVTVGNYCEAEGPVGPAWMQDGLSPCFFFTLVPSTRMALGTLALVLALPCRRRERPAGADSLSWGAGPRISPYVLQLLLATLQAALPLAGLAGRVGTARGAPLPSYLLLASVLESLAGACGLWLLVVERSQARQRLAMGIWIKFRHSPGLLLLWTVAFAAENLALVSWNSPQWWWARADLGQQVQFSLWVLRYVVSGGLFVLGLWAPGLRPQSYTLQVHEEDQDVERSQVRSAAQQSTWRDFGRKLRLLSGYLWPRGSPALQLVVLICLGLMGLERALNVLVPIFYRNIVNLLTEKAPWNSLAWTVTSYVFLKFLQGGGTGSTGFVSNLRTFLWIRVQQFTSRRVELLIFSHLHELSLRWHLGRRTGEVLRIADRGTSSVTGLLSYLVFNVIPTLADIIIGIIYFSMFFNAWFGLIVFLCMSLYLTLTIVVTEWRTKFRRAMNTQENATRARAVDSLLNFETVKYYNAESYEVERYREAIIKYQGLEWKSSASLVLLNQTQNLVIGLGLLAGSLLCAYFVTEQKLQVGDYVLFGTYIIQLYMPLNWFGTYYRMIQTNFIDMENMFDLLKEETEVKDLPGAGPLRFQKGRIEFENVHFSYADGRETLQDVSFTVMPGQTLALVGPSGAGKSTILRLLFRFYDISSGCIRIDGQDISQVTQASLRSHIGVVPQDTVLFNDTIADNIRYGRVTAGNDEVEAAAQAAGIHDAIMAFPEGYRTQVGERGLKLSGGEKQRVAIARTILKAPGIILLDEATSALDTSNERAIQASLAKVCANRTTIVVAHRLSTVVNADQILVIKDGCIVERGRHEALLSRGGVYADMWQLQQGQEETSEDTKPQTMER
# [16] = AML differentiation inducers, ER-HoxA9 marrow cells – cell-based, GFP/MAC1 double positive, flow cytometry, validation set, primary screen (AID 588685;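 active = differentiation response of at least 50%, scaled between solvent and reference control, from cells with both markers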;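 note: compound exposure lasts four days before antibody staining and flow analysis; 0% = DMSO wells and 100% = 5 µM fulvestrant positive control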); settings: stronger effect = higher value, normalized: vehicle 0, fulvestrant 100
Structure (SMILES),percent of DMSO control GFP [1],GFP response vs DMSO [2],percent response of DMSO control [3],GFP response vs DMSO [4],"GFP response, % of DMSO [5]",double positive events [6] [%],vesicle binding response [6],inhibition [7],superoxide response (% of plate) [8],aptamer binding inhibition [9],response [10],inhibition [11],response [12],binding (% of control) [13],efflux inhibition (fraction of control) [14],inhibition [15],differentiation response [16]
COCC(C)NC(=O)c1ccc(CN2CCc3ccccc3C2)cc1 (stereo not given),97.3% (inactive),108% (inactive),103% (inactive),120% (inactive),92.6% (inactive),60.9,257% (inactive),-12.7% (inactive),103% (inactive),-9% (inactive),-5.78% (inactive),53.4% (inactive),-6.18% (inactive),195% (inactive),-0.1 (inactive),2% (inactive),16.8% (inactive)
CC(=O)N1CCN(c2ccc(NC(=O)/C=C/c3ccccc3)cc2)CC1,103% (inactive),98.7% (inactive),105% (inactive),100% (inactive),108% (inactive),63.1,168% (inactive),2.93% (inactive),76% (inactive),-3% (inactive),3.43% (inactive),-6.59% (inactive),3.19% (inactive),107% (inactive),0.39 (inactive),-1% (inactive),-11.9% (inactive)
C[C@]12CCC3C(CC=C4C[C@@H](O)CC[C@@]43C)C1CCC2[C@]1(C)CCC(=O)O1 (stereo not given in full),102% (inactive),97.4% (inactive),109% (inactive),84.6% (inactive),95.7% (inactive),57,164% (inactive),0.94% (inactive),100% (inactive),4% (inactive),1.67% (inactive),-4.51% (inactive),-0.48% (inactive),103% (inactive),0.48 (active),9% (inactive),-15.2% (inactive)
Cc1ccc(/C=N/NC(=O)C2(C)CC2(Br)Br)cc1 (stereo not given),101% (inactive),98.7% (inactive),98.6% (inactive),130% (inactive),105% (inactive),60.8,184% (inactive),-7.79% (inactive),84.5% (inactive),-4% (inactive),-4.63% (inactive),4.52% (inactive),1.48% (inactive),104% (inactive),-0.22 (inactive),-2% (inactive),-11.9% (inactive)
COc1ccc2[nH]c3c(=O)n(/N=C/[C@H]4C(C)C=C(C)CC4C)c(=O)[nH]c3c2c1 (stereo not given in full),99.9% (inactive),109% (inactive),92% (inactive),107% (inactive),102% (inactive),57.4,6260% (inactive),6.4% (inactive),95.3% (inactive),3% (inactive),5.28% (inactive),32.4% (inactive),-6.18% (inactive),98.7% (inactive),0.22 (inactive),1% (inactive),-28% (inactive)
O=C(NC1CCCCC1)c1cc2nc(-c3ccco3)cc(C(F)(F)F)n2n1,89.5% (inactive),106% (inactive),102% (inactive),78.7% (inactive),88.2% (inactive),43.2,158% (inactive),-1.3% (inactive),111% (inactive),0% (inactive),-19.4% (inactive),1.72% (inactive),8.07% (inactive),107% (inactive),0.09 (inactive),9% (inactive),20.5% (inactive)
O=c1oc2c(CN3CCCCC3)c(O)ccc2c2c1CCCCC2,102% (inactive),102% (inactive),102% (inactive),107% (inactive),107% (inactive),59.1,136% (inactive),6.95% (inactive),102% (inactive),1% (inactive),-8.88% (inactive),-7.24% (inactive),3.83% (inactive),96.4% (inactive),-0.16 (inactive),4% (inactive),8.59% (inactive)
Cc1ccc(C2=NOC(=O)/C2=C\C=C\c2ccccc2)cc1,107% (inactive),101% (inactive),108% (inactive),139% (inactive),73.5% (inactive),69.9,167% (inactive),33.8% (inactive),113% (inactive),-4% (inactive),34% (inactive),13% (inactive),-2.56% (inactive),105% (inactive),-0.17 (inactive),-16% (inactive),-4.57% (inactive)
COC(=O)[C@H]1[C@H]2C[C@@H]3c4[nH]c5cc(OC)ccc5c4CCN3C[C@H]2C[C@@H](OC(=O)c2ccc(N)cc2)[C@@H]1OC,105% (inactive),98.3% (inactive),111% (inactive),94% (inactive),102% (inactive),64.5,828% (inactive),-393% (inactive),97% (inactive),3% (inactive),-18.1% (inactive),-1.6% (inactive),-2.37% (inactive),104% (inactive),-0.17 (inactive),-53% (inactive),0.24% (inactive)
O=C(CCCN1C(=O)/C(=C\c2cccc(Br)c2)SC1=S)Nc1cccnc1,94.2% (inactive),104% (inactive),95.8% (inactive),120% (inactive),95.8% (inactive),57.4,211% (inactive),2.3% (inactive),98.5% (inactive),2% (inactive),10.2% (inactive),-4.08% (inactive),-5.34% (inactive),101% (inactive),0.01 (inactive),5% (inactive),-12% (inactive)
